Screens deposited in PubChem by National Center for Advancing Translational Sciences (NCATS).
Vaccinia Venus: vaccinia inhibition (Venus reporter). Potency, µM (highest dose often 36.5 µM), hits mostly inhibitors. 330,000 tested, 0.46% active. Vaccinia virus Venus reporter expression, fluorescence. AID 720580; calls by dose curve; tested in A549 cells; note: nearly all actives have a fitted effect of over 30% in size
FMDV antiviral: foot and mouth disease virus antiviral activity | FMDV antiviral cell-based qHTS | Potency, µM (doses to about 57.9 µM), hits mostly inhibitors | 410,000 tested, 1.2% active; calls by dose curve; tested in HEK293T cells; note: read-out not given here; nearly all actives have a fitted effect of over 45% in size
Giardia FBPA inh-1: inhibitors of Giardia lamblia fructose-1,6-bisphosphate aldolase; A8B2U2; purified Giardia FBPA; Potency, µM (series often up to 59.6 µM), hits mostly inhibitors; 290,000 tested, 0.71% active; note: nearly all actives have a fitted effect of over 55% in size
Target sequence (A8B2U2 whole entry, looked up): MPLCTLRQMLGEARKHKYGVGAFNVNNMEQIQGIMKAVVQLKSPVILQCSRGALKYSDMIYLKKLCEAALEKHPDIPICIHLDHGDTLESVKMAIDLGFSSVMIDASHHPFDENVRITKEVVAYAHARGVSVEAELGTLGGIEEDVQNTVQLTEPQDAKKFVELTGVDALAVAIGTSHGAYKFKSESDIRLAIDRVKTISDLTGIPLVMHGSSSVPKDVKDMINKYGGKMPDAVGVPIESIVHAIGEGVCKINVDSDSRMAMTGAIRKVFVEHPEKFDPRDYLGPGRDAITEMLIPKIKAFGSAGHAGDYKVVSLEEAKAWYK
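Giardia FBPA (40 nM reagent) was preincubated 10 min at RT with compound (up to 57.5 uM final), then substrate plus GAPDH/TPI/NAD/arsenate coupling system with diaphorase/resazurin was added; resorufin fluorescence (525/598 nm) was read after 20 min.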
VACV mCherry inh: vaccinia inhibition (mCherry reporter) | 310,000 tested, 0.63% active | Potency, µM (titrated, usually from 36.5 µM), hits mostly inhibitors | Vaccinia virus mCherry reporter infection, fluorescence; calls by dose curve; tested in A549 cells; note: nearly all actives have a fitted effect of over 35% in size
Giardia growth: inhibitors of Giardia lamblia growth. Potency, µM (highest dose often 57.5 µM), hits mostly inhibitors. shares compounds with Giardia FBPA inh-1. 1,500 tested, 5% active. Giardia lamblia trophozoite growth inhibition;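 note: trophozoites exposed to compound for 48 h at 37 °C; nearly all actives have a fitted effect of over 70% in size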
Mammalian tox: counter-screen for Giardia aldolase inhibitors: mammalian cell toxicity. Potency, µM (top dose mostly 57.5 µM), hits mostly inhibitors. 1,500 tested, 4% active. AID 2786. shares compounds with Giardia FBPA inh-1. mammalian cell viability counter-screen, qHTS;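 note: Chinese hamster ovary cells used as mammalian cytotoxicity surrogate; viability measured as cellular ATP by luminescence; compound exposure lasted 48 h before reading; nearly all actives have a fitted effect of over 60% in size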
Giardia FBPA inh-2: confirmation of Giardia fructose-bisphosphate aldolase inhibitors; AID 2787; shares compounds with Giardia FBPA inh-1; purified Giardia aldolase enzyme activity, qHTS; Potency, µM (doses to about 57.5 µM), most hits filed as inhibitors; 1,500 tested, 5% active; note: nearly all actives have a fitted effect of over 45% in size
Rabbit aldolase: rabbit FBP aldolase inhibition by Giardia aldolase hits; shares compounds with Giardia FBPA inh-1; Rabbit muscle FBPA enzyme inhibition, selectivity counter-screen; Potency, µM (series often up to 57.5 µM), actives largely listed as inhibitors; 1,500 tested, 4% active; note: nearly all actives have a fitted effect of over 60% in size
Target sequence (P00883 whole entry, looked up): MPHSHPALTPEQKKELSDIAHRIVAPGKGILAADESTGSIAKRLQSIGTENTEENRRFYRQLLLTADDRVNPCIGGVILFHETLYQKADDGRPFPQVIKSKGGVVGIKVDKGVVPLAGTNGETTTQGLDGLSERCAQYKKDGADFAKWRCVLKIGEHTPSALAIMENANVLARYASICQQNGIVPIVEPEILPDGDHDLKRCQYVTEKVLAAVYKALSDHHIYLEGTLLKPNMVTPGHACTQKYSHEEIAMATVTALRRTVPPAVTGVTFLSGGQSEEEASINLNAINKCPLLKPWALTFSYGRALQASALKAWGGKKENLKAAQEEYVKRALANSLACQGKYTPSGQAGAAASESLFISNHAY
GAPDH counter: GAPDH inhibition flagged for Giardia aldolase hits | shares compounds with Giardia FBPA inh-1 | GAPDH coupling enzyme counterscreen, biochemical, qHTS | Potency, µM (doses to about 57.5 µM), actives largely listed as inhibitors | 1,500 tested, 6% active | AID 2795; note: nearly all actives have a fitted effect of over 55% in size
Numbers stand for hits; . = inactive; ? = inconclusive; / = no result shown; ! = not active in a repeat; [ ] = remark or other dose. Most compounds without a hit are left out; they make up all but 2.2% or so of the library. Unless noted, calls come from the whole dose curve; as a rule, active = well fitted curve in the direction sought with a large enough effect; inconclusive = small, poorly fitted or top-dose-only effect, or another doubt; inactive = no such curve, though single readings can be large; an effect the other way counts as inactive or inconclusive.

SMILES	Vaccinia Venus	FMDV antiviral	Giardia FBPA inh-1	VACV mCherry inh	Giardia growth	Mammalian tox	Giardia FBPA inh-2	Rabbit aldolase	GAPDH counter
N/C(Cn1cncn1)=N\NC(=O)c1ccc(Cl)cc1Cl	.	.	.	.	/	/	/	/	/
O=C(COC(=O)C12CC3CC(CC(C3)C1)C2)NCC1CCCO1 (configuration not stated)	.	/	/	.	/	/	/	/	/
COc1cc(OC)cc(C(=O)NC(=S)N2C[C@H]3C[C@H](C2)c2cccc(=O)n2C3)c1	.	.	11.2µM	.	.	.	.	.	.
CC[C@@]1([C@@H]2O[C@@H]([C@H]3O[C@@](O)(CO)[C@H](C)C[C@@H]3C)C[C@@H]2C)CC[C@@H]([C@]2(C)CCC3(C[C@H](O)[C@@H](C)[C@@H]([C@@H](C)[C@@H](OC)[C@H](C)C(=O)O)O3)O2)O1 (some centres not stated)	/	/	.	/	/	/	/	/	/
COc1ccccc1N1CCN(CC(=O)c2ccc(F)cc2)CC1	/	.	16µM	/	.	.	.	.	.
COc1cccc(COCC(O)Cn2cnc3cc(C)c(C)cc32)c1 (configuration not stated)	.	?	20µM	.	.[10.4 µM]	.	.	.	.
N#CC1=C2SCN(c3ccc(F)cc3)CN2C(=O)CC1c1cccc(F)c1 (configuration not stated)	.	.	7.1µM	.	.	.	.	?	.
CCn1c(C)cc(C)c(C#N)c1=O	.	.	.	.	/	/	/	/	/
Cc1c(C(=O)NCC2CC2)sc2ncnc(NCCN3CCCCC3)c12	.	.	/	.	/	/	/	/	/
COC(=O)CNc1nc(C2CC2)nc2c1nnn2Cc1ccccc1Cl	/	.	.	/	/	/	/	/	/
CCOC(=O)c1cnc(-c2ccc(C(F)(F)F)cn2)[nH]c1=O	.	.	5µM	.	?	.	.	.	.
COc1ccc(CCn2c(NN=C(C)C)nc3c2c(=O)[nH]c(=O)n3C)cc1	/	?	2.81µM	/	.	.	12.6µM	?	14.1µM
COc1ccccc1N1CCN(Cc2ccc(SC)cc2)CC1	/	.	16µM	/	.	.	.	.	.
CCCCn1c(NS(=O)(=O)c2ccccc2)c(C(=O)OCC)c2nc3ccccc3nc21	.	.	0.45µM	.	.	.	?	.	40µM
COc1cc(NC(=O)c2csc(-c3ccncc3)n2)cc(C(=O)Nc2cccc(C(F)(F)F)c2)c1	.	.	.	.	/	/	/	/	/
Brc1cccc(OCCCCn2cncn2)c1	/	.	28µM	/	.	.	.	.	.
O=C(Nc1ccccc1C(=O)O)/C(=C/c1ccc([N+](=O)[O-])cc1)NC(=O)c1ccc(Br)o1	.	.	17.7µM	.	.	.	.	.	.
C=CCOC(=O)C1=C(C)Nc2ncnn2C1c1cccs1 (configuration not stated)	/	.	.	/	/	/	/	/	/
CCCN1CCC(N2CCN(c3ccc([N+](=O)[O-])cc3)CC2)CC1	/	.	15.8µM	/	.[10.4 µM]	.	.	.	.
CC(C)(C)c1ccc(OCCCn2ccnc2)cc1	.	.	28µM	.	.	.	.	.	.
COc1ccc(/C=C/C(=O)NC(=S)N2C[C@H]3C[C@H](C2)c2cccc(=O)n2C3)cc1OC	.	.	7.94µM	.	?	.	.	.	.
COc1ccc(-c2nnc3n2N=C(c2cc(OC)ccc2OC)CS3)c(OC)c1	/	/	.	/	/	/	/	/	/
OC[C@@H]1[C@@H](c2ccc(F)cc2)C(c2ccc(F)cc2)=NN1c1ccccc1	/	/	.	/	/	/	/	/	/
COc1ccc(OC)c(CCNC(=O)CCCn2c(=O)c3cccn3c3ccc(F)cc32)c1	.	.	/	.	/	/	/	/	/
Cc1cc(C)n(NC(=S)NC2CCCC2)c(=O)c1C#N	.[7.34 µM]	.	17.7µM	.[7.34 µM]	.	.	.	.	.
SMILES	Vaccinia Venus	FMDV antiviral	Giardia FBPA inh-1	VACV mCherry inh	Giardia growth	Mammalian tox	Giardia FBPA inh-2	Rabbit aldolase	GAPDH counter
O=C(NCCNCCO)C1(C(F)(F)F)CC(CCc2ccccc2)CCCO1 (configuration not stated)	/	/	.	/	/	/	/	/	/
CSCC[C@H](NC(=O)[C@H](CCCN=C(N)N)NC(=O)[C@@H]1CCCN1C(=O)[C@H](Cc1ccccc1)NC(=O)[C@H](C)NC(=O)[C@H](CC(C)C)NC(=O)[C@H](Cc1ccc(O)cc1)NC(=O)[C@H](CC(N)=O)NC(=O)[C@@H](N)CCSC)C(N)=O	/	/	.	/	/	/	/	/	/
Cc1nc(SCC(=O)c2ccc(F)cc2)n[nH]1	/	.	28.2µM	/	.[10.4 µM]	.	.	.	.
COc1ccc(CN2CCN(Cc3ccccc3F)CC2)cc1OC	/	.	16µM	/	.	.	.	.	.
Cc1c(C(=O)N(C)c2cccc(C(F)(F)F)c2)sc2nc3n(c(=O)c12)CCCCC3	.[7.34 µM]	.	/	.[7.34 µM]	/	/	/	/	/
CCCCn1cnc2c(=O)[nH]c(N)nc21	.	/	/	.	/	/	/	/	/
Nc1nc(SCC(=O)c2ccc(F)cc2)n[nH]1	.	.	.	.	/	/	/	/	/
O=C(Nc1nc(-c2ccccn2)cs1)c1ccco1	?	.	16µM	2.5µM	?	40µM	.	.	.
O=C1ON=C(c2ccccc2)/C1=C/c1ccc(O)c(O)c1	.	?	4µM	.	?	.	.	.	.
O=C(Nc1nccs1)c1ccccn1	/	.	18µM	/	?	.	.	.	.
Cn1c(=S)c2[nH]c(SCCN3CCCC3)nc2n(C)c1=O	.	.	11.2µM	.	.[10.4 µM]	.	.	.	.
CC[N+]1(CC(=O)c2ccc(OC)cc2)CCCCC1	.	/	/	.	/	/	/	/	/
COc1cc(N(C)C)c(OC)cc1C=C1C=CC=C1	.	/	/	.	/	/	/	/	/
CCOc1ccc(-c2nc(SCC(=O)c3ccccc3)n[nH]2)cc1	.	.	/	.	/	/	/	/	/
CCOC(=O)c1ccc(N2CSC3=C(C#N)C(c4cccs4)CC(=O)N3C2)cc1 (configuration not stated)	.	.	20µM	.	.	.	.	.	.
CC(C)CC(=O)N1CCC(N(CCc2ccccc2)Cc2ccccc2)CC1	/	.	25µM	/	.	.	.	.	.
CC[C@H](C)[C@H](NC(=O)[C@H](N)Cc1ccc(O)cc1)C(=O)N[C@@H](CC(N)=O)C(=O)N[C@@H](CC(C)C)C(=O)N[C@H](C(=O)N[C@@H](C(=O)N[C@@H](CCCN=C(N)N)C(=O)N[C@@H](CCC(N)=O)C(=O)N[C@@H](CCCN=C(N)N)C(=O)N[C@H](Cc1ccc(O)cc1)C(N)=O)[C@@H](C)O)[C@@H](C)CC	/	/	.	/	/	/	/	/	/
Cn1c(O)c(C(c2ccccn2)c2c(O)n(C)c(=S)[nH]c2=O)c(=O)[nH]c1=S	.	.	18µM	.	.	.	.	.	.
CCOC(=O)CSc1nc2cc(OC)c(OC)cc2cc1C#N	.	/	/	.	/	/	/	/	/
COc1cccc(C(=O)N2CCc3c(C(=O)NC(C)c4ccco4)c(OC)cc(=O)n3CC2)c1OC (configuration not stated)	.	.	/	.	/	/	/	/	/
O=S(=O)(c1cccc(C(F)(F)F)c1)N1CCN(c2nc(-c3ccccc3)nc3ccccc23)CC1	.	/	/	.	/	/	/	/	/
COc1ccc(CN2CCN(Cc3ccccc3OC)CC2)cc1	/	.	14µM	/	.	.	.	.	.
S=C(Nc1ccccc1)Nc1nccs1	.	.	0.63µM!	.	.	20µM	.	.	.
CC1=CC(=O)c2ccccc2C1=O	.	.	?	.	.	.	?	?	?
CCOC(=O)c1[nH]cnc1C(=O)O	.	.	18µM	/	.	.	.	.	.
